# DRD3 antagonist – blocks the human D3 dopamine receptor | D3R cells, DiscoveRx beta-arrestin luminescence, antagonist mode; stronger effect = lower value | max response, negative = inhibition, % | actives 2.5% (n = 360,000); in the data active means max response below about -50%; inconclusive means no clear call, values can overlap the other calls; further: on the % scale 0 is the no-effect control and ±100 the full control effect
# Target sequence (P35462 whole entry, looked up): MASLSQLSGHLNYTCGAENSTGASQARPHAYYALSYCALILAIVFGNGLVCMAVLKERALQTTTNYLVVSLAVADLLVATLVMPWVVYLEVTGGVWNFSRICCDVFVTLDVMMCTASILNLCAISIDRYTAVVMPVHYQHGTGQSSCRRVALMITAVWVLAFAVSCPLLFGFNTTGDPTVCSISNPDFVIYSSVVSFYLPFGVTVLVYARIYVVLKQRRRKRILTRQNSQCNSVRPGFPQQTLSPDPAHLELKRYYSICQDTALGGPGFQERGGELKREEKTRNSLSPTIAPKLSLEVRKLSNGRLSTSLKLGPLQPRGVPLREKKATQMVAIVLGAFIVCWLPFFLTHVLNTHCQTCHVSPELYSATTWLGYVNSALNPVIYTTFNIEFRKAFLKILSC
#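 Cells expressing the human receptor were seeded at 1500 cells/well, incubated overnight at 37 degrees C in 5% CO2, then exposed to library compounds with dopamine controls for 90 minutes at 37 degrees C before luminescent detection.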
# DRD3 agonist – activates the human D3 dopamine receptor; max activation, %; D3R DiscoveRx beta-arrestin cells, luminescence, 90 min; actives 0.58% (n = 410,000); AID 652048; P35462; in the data active means max activation above about 30%; further: 0% is about no effect
#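 Cells at 1500/well, incubated overnight, then treated with pinned compounds (dopamine as control) for 90 min at 37 degrees C. DiscoveRx reagent added for 30 - 60 minutes at room temperature; luminescence read.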
# TGFb inhibitor – inhibitors of TGF-b signaling | HepG2 CAGA-GFP TGF-b/SMAD3 reporter, GFP fluorescence, 18 h; TGF-beta stimulated, 500 pg/mL final | Potency, µM (highest dose often 46.1 µM), inactives show at the top dose activity, negative = inhibition, hits mostly inhibitors | actives 1.2% (n = 410,000) | AID 588855; further: potency means the concentration at half of the fitted maximal effect; on the % scale 0 is the no-effect control and ±100 the full control effect; nearly all actives have a fitted effect of over 65% in size
#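 Inhibition was scored as loss of TGF-beta-induced (500 pg/mL final, 18 hours, 37 degrees C) GFP in HEPG2 cells carrying a CAGA-GFP reporter, in DMEM with 1% FBS. Well GFP was summed per cell; Activity was normalised to unstimulated and stimulated DMSO wells, then concentration-response fitting.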
# S2 tox – cell viability loss in ATXN counter-screen; S2 cells (HEK-293 line with an ATXN2-luciferase reporter) viability, CellTiter-Fluor protease fluorescence, 24 h; Potency, µM (highest dose often 56.7 µM), hits mostly cytotoxic; actives 0.49% (n = 400,000); further: potency means the concentration at half of the fitted maximal effect; nearly all actives have a fitted effect of over 40% in size
# HepG2 tox – counter-screen for TGF-b inhibitors: cytotoxicity in HepG2 cells. Potency, µM (doses to about 46.1 µM), without a hit: at the highest dose activity change, negative = cytotoxicity, actives largely listed as cytotoxic. HepG2 CAGA-GFP viability, ATP luminescence, 18 h. actives 0.76% (n = 410,000); further: potency means the concentration at half of the fitted maximal effect
#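 HepG2 CAGA-GFP cells (1000/well, DMEM with 1% FBS) received compound, then TGF-beta at 500 pg/mL final, and were incubated 18 hours at 37 degrees C. Viability was read by CellTiter-Glo luminescence. Media-only wells were set as complete cell-killing and DMSO as no toxicity.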
# ATXN2 expr inh – inhibitors of ATXN2 expression | HEK-293 ATXN2-luciferase reporter, luminescence, 24 h | Potency, µM (series often up to 57 µM), inactives show at the highest dose activity change, negative = inhibition, most hits filed as inhibitors | actives 0.72% (n = 360,000); further: potency means the concentration at half of the fitted maximal effect; on the % scale 0 is the no-effect control and ±100 the full control effect; nearly all actives have a fitted effect of over 55% in size
#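 ATXN2-luciferase reporter cells (luciferase flanked by upstream and downstream ATXN2 gene portions) were treated 24 h at 37 °C with compounds at up to 57 uM. SteadyGlo luminescence gave expression; GF-AFC fluorescence gave viability.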
# Numbers without * were called inactive; i = inactive; ? = inconclusive; · = not tested or not shown; [ ] = another dose, or the depositor's remark. Compounds with a hit are over-represented: about 4.7% of the library has one in this group of screens. Unless noted, the call rests on the fitted dose curve; in most records, active means well fitted curve in the direction sought with a large enough effect; inconclusive means small, poorly fitted or top-dose-only effect, or another doubt; inactive means no such curve, though single readings can be large; an effect the other way counts as inactive or inconclusive.
SMILES,DRD3 antagonist,DRD3 agonist,TGFb inhibitor,S2 tox,HepG2 tox,ATXN2 expr inh
CC(C)(C)n1ncc2c(=O)n(Cc3cc(Cl)ccc3Cl)cnc21,·,·,-8%,·,-5%,·
CC1(C)CC(C)(c2ccc(O)cc2O)N(c2ccc3ccccc3c2)C(=S)N1 (configuration not stated),-62*,-24,?,i,-3%,0%
O=C(Cn1cnc2c(NCc3ccccc3)ncnc21)NCCCN1CCCC1=O,24,34*,-23%,i,-1%,6%
O=C(Nc1ccc(Cl)cc1)C1CCN(S(=O)(=O)c2ccc(Br)s2)CC1,·,0,13µM*,?,-40%,0%
CC(C)c1ccc(NC(=O)CCNC(=O)Cn2ccc3ccccc3c2=O)cc1,-26,-5,12%,i,-1%,-11%
COC(=O)C[C@](O)(CCCC(C)(C)O)C(=O)O[C@@H]1C(OC)=CC23CCCN2CCc2cc4c(cc2[C@H]13)OCO4 (some centres not stated),·,-9,·,?,·,·
O=C1Nc2ccccc2/C1=C/C(=O)c1cccs1,-16,-6,?,?,14µM*,?
C=CCNc1oc(-c2ccc(-c3ccccc3)cc2)nc1C#N,·,·,10µM*,?,-39%,?
Cn1ncc2c(Nc3ccc(Cl)c(Cl)c3)ncnc21,38,2,-4%,?,-22%,·
O=C(OCn1ncc(Br)c(Br)c1=O)c1ccc(F)cc1,-83*,-13,11µM*,14µM*,10µM*,7.9µM*
Cc1ccccc1Nc1c(-c2cccc(O)c2)nc2ccc(Br)cn12,·,6,?,?,-65%,?
Cc1ccc(OCC(=O)Nc2cc(-c3nc4ccccc4[nH]3)ccc2C)c(C)c1,·,3,-5%,i,-4%,-4%
C/C(CC1CC2=C(CC1(C)C)C(C)(C)CCC2)=N\NC(N)=S (configuration not stated),?,-22,7.9µM*,·,11µM*,?
CCOc1cc(/C=N/NC(N)=O)cc(Br)c1OCC(=O)Nc1ccccc1C,43,1,?,?,-19%,-13%
CCCCOC(=O)c1cccc(NC(=O)/C=C/c2ccccc2Cl)c1,·,5,?,·,-37%,·
Cc1ccc(NC(=O)Cn2c(-c3ccc(F)cc3)cnc2SCC(=O)Nc2c(C)cccc2C)cc1,-71*,-10,-23%,i,-11%,-30%
O=[N+]([O-])O[C@@H]1CO[C@H]2[C@@H]1OC[C@@H]2O,·,4,·,·,·,·
CCOC(=O)CN(C(=O)CSc1nnc2c(n1)[nH]c1ccccc12)c1ccccc1,-73*,1,-16%,i,8%,25%
C[C@H](CCC(=O)O)[C@H]1CCC2C3C[C@H](O)[C@@H]4C[C@H](O)CC[C@]4(C)C3CC[C@@]21C (some centres not stated),·,·,·,·,·,0%
CC(C)c1ccc(NC(=O)C2Cc3c(-c4ccc5c(c4)OCO5)ccnc3O2)cc1 (configuration not stated),7,3,27%,?,-6%,7%
CCCn1nnnc1NC(=O)c1ccc2ccccc2c1,-16,2,-2%,?,13µM*,?
CC1CCc2noc(NC(=O)c3ccccc3[N+](=O)[O-])c2C1 (configuration not stated),·,-10,?,i,-15%,-5%
COc1ccc(NS(=O)(=O)c2ccc3[nH]c4c(c3c2)CCCCCC4)cc1,·,0,?,?,-103%,?
O=C(COC(=O)c1ccc([N+](=O)[O-])cc1)Nc1cccnc1Cl,8,-3,11%,i,-4%,3%
Cc1ccc(C)n1-c1nnc(N2CCCC(C(=O)NCc3cccc(F)c3)C2)s1 (configuration not stated),·,3,?,i,-17%,4%
SMILES,DRD3 antagonist,DRD3 agonist,TGFb inhibitor,S2 tox,HepG2 tox,ATXN2 expr inh
CCOC(=O)/C=C/C(=O)Nc1cccc([N+](=O)[O-])c1,-21,-5,11µM*,?,13µM*,?
Fc1ccc(-c2nc3ccc(Br)cn3c2Cc2cccc(F)c2)cc1,0,3,13µM*,i,-33%,44%
COc1ccc(OC)c(CN2CCCC(c3nc(-c4ccncc4)ncc3-c3ccccc3C)C2)c1 (configuration not stated),·,·,·,i,·,·
O=Cc1cc(Cl)ccc1OCCN1CCC(Cc2ccccc2)CC1,?,-23,?,i,-57%,-36%
COc1c(C)c2c(c(O)c1CC=C(C)CCC(=O)OCCN1CCOCC1)C(=O)OC2,·,·,·,·,·,64%
NC(=O)c1ncn([C@@H]2O[C@H](CO)[C@@H](O)[C@@H]2O)c1O,·,·,·,·,·,6%
COc1cc(C2(c3ccc(O)c(OC)c3)C(=O)Nc3c(Br)cc(Br)cc32)ccc1O,-12,-1,25µM*,?,-95%,·
O=C(NCCc1ccccn1)C1CC12CCN(C(=O)c1ccc(F)cc1Cl)CC2 (configuration not stated),·,·,·,i,·,·
O=C(C1CC1)N1CC[C@@H](Cn2c(-c3ccc(-c4ccc5occc5c4)cc3)nc3cnccc32)C1,·,·,·,·,·,-19%
COc1ccc(C(=O)CCN2CCN(c3ccccc3F)CC2)cc1,-99*,-10,?,i,-35%,-2%
CC1=NN(C(N)=S)C(=O)C1N=Nc1ccc(O)cc1 (configuration not stated),-66*,16,-17%,i,-4%,15%
COC(=O)c1sc2nc(C)cc(C)c2c1N,24,-5,6%,i,8%,9%
Cc1ccc2occ(CC(=O)N3CCN(c4cccc(Cl)c4)CC3)c2c1,·,-12,?,i,-20%,?
CCOC(=O)c1ccc(N2C(=O)c3n[nH]c(-c4ccco4)c3C2c2ccc(O)c(OC)c2)cc1 (configuration not stated),·,-15,10µM*,?,-69%,?
N#Cc1c(NC(=O)c2ccccc2)sc2c1CCCCC2,0,-5,1%,i,-11%,59%
Cc1cc(C)c2oc(-c3ccc(Cl)c(NC(=O)c4cccs4)c3)nc2c1,·,-3,8%,i,-10%,50%
O=C(CN1C(=O)c2ccccc2C1=O)NCC1Cc2cccc(-c3ncccn3)c2O1 (configuration not stated),·,·,·,i,·,·
COc1cc(C2NC(=O)C(C#N)=C(S)N2c2ccccc2)ccc1OC(C)C (configuration not stated),-67*,0,-6%,i,-44%,-6%
COc1ccc(C(CCN2CCN(c3ccccc3)CC2)c2c(OC)cc(OC)c3c(-c4ccccc4)cc(=O)oc23)cc1 (configuration not stated),-53*,-1,?,i,-11%,4%
CC1=C(C(=O)OC2CCCCC2)C(c2ccc(C)o2)C2=C(CCCC2=O)N1 (configuration not stated),-50*,1,-1%,i,-14%,-13%
